In the library only some 1.1% were active in any assay of this set; here they are far more common.
TrxR1 substrate: qHTS Assay for Substrates of Mammalian Selenoprotein Thioredoxin Reductase 1 (TrxR1): qHTS; hit rate 0.01% among 390,000; Potency, µM (highest dose often 114 µM), without a hit: top-dose activity change, negative = substrate turnover; purified TrxR1 substrate turnover, NADPH consumption readout; Thioredoxin reductase 1, cytoplasmic (Rattus norvegicus), O89049; also: potency is read from the fitted curve at half-maximal effect; nearly all actives have a fitted effect of over 50% in size
Target sequence (O89049 whole entry, looked up): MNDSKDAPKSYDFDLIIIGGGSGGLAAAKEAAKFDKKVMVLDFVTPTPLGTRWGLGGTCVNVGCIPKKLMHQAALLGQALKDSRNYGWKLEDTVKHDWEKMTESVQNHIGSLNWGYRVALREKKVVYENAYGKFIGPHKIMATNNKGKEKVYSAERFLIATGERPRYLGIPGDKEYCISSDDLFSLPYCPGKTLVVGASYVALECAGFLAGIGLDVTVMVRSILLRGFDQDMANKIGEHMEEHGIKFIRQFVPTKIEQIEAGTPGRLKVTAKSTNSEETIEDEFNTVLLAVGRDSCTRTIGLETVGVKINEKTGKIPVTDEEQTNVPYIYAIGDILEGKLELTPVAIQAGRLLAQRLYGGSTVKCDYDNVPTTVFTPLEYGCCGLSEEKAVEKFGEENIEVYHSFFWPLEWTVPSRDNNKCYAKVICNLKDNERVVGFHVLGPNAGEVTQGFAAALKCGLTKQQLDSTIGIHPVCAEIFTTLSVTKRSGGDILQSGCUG
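Rat TrxR1, dispensed at 90 nM, was prereduced with 400 uM NADPH (final) for 5 min at ~22 deg C, then incubated with compound 15 min before 400 uM selenite. A first-read NADPH fluorescence drop versus no-compound background flagged substrates.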
GALK inh: qHTS Assay for Inhibitors of Human Galactokinase (GALK); AID 1868, 2009; Potency, µM (top dose mostly 57.5 µM), for the others: at the top dose activity change, negative = inhibition, usual class: inhibitors; hit rate 0.007% among 270,000; Purified GALK, Kinase-Glo residual ATP luminescence; P51570; also: potency is read from the fitted curve at half-maximal effect
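Compounds were pin-transferred into ATP buffer (35 uM final), then GALK plus galactose (5 nM, 100 uM final) was added. After 1 h at room temperature, Kinase-Glo Plus was added and luminescence read after 10 min.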
rTrxR1 inhibitor: qHTS Assay for Inhibitors of Mammalian Selenoprotein Thioredoxin Reductase 1 (TrxR1): qHTS | Thioredoxin reductase 1, cytoplasmic (Rattus norvegicus), O89049 | recombinant rTrxR1, NADPH fluorescence consumption, selenite substrate | Potency, µM (top dose mostly 114 µM), for inactives: at the highest dose activity change, negative = inhibition, hits mostly inhibitors | hit rate 1% among 390,000 | AID 588453, 2011; also: potency is read from the fitted curve at half-maximal effect; nearly all actives have a fitted effect of over 65% in size
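Rat TrxR1 (90 nM in the dispensed reagent) was pre-reduced with 400 uM NADPH for 5 min at room temperature, then incubated with compound for 15 min. After 400 uM selenite was added, NADPH fluorescence (Ex 340/Em 450 nm) was followed for 8 min.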
PI4K2A inh: qHTS for small molecular inhibitors of PI4K2A. activity change, negative = inhibition, % at 76.9 µM. hit rate 0.13% among 420,000. AID 1346378, 2018. purified PI4K2A, ADP-Glo luminescence, 1 h; stronger effect = lower value. Phosphatidylinositol 4-kinase type 2-alpha (Homo sapiens), Q9BTU6; in the data active = activity change below about -50%; inconclusive = mostly about -30% to -49%;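 also: -100% = wells without enzyme as full effect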
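Compounds are screened against recombinant PI4K2A using PI as substrate and ATP, the latter dispensed at 300 microM. Reactions run one hour at ambient temperature before ADP-Glo detection; full inhibition defined by wells lacking enzyme.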
* marks the source's active call; other numbers are inactive results; i = inactive; ? = inconclusive; . = not tested or not shown; [ ] = another dose, or the depositor's remark. Unless noted, calls follow the shape of the dose curve; as a rule, active = well fitted curve in the direction sought with a large enough effect; inconclusive = small, poorly fitted or top-dose-only effect, or another doubt; inactive = no such curve, though single readings can be large; an effect the other way counts as inactive or inconclusive. Unless noted, % is scaled to controls: 0 for no effect and ±100 for the full control effect.

SMILES	TrxR1 substrate	GALK inh	rTrxR1 inhibitor	PI4K2A inh
COc1ccc(Cl)cc1NC(=O)CCS(=O)(=O)c1nc(-c2cccs2)cc(C(F)(F)F)n1	5%[2.29 µM]	.	?	6
O=C(O)CCCC[P+](c1ccccc1)(c1ccccc1)c1ccccc1	.	.	.	2
O=C(CCc1ccccc1)c1c(O)cc(O)cc1O	2%	-2%	20µM*	2
Cc1ccc(S(=O)(=O)NCC2(c3ccccc3)CCN(C)CC2)cc1	-7%	0%	-7%	-1
CCOC(=O)CSc1nc(N)c(C#N)c(-c2ccc(OCC)cc2)c1C#N	29%	-2%	-1%	4
CCOc1ccccc1CNC(=O)C1CCN(C(=O)N2CC(CC)Oc3ccc(C)cc32)CC1 (stereo not given)	5%[11.4 µM]	.	27%	3
CCCCCCCC(=O)N/N=C/c1ccc([N+](=O)[O-])o1	-2%	-2%	?	-1
CC(=C(CCOC(=O)C(C)C)SSC(CCOC(=O)C(C)C)=C(C)N(C=O)Cc1cnc(C)nc1N)N(C=O)Cc1cnc(C)nc1N	.	.	.	-3
CCOC(=O)CSc1nsc(SCC(=O)OCC)c1C#N	-7%	1%	1%	-1
O=C1C=C(C2OC(CO)C(O)C2O)C(=O)N1 (stereo not given)	4%	.	7.1µM*	-1
Cc1sc2ncnc(SCC(=O)N3c4ccccc4Sc4ccc(Cl)cc43)c2c1C	10%	.	12%	-4
CCCN(C(=O)c1cc(-c2ccco2)nc2ccccc12)c1c(N)n(Cc2ccccc2)c(=O)[nH]c1=O	2%	.	28µM*	-12
O=C(Nc1ccc(N2CCCC2)cc1)C(Cl)c1ccccc1 (stereo not given)	-3%	3%	16µM*	?
CCCCCN(CCCOC)C(=O)C(CCC(=O)O)NC(=O)c1ccc(Cl)c(Cl)c1 (stereo not given)	.	.	.	-1
COc1ccc(Cn2c(CNS(=O)(=O)c3ccc(Cl)s3)nc3cccnc32)cc1	-1%[57.1 µM]	.	12%[57.1 µM]	-3
Cc1cccc(-c2nc(CS(=O)CC(=O)N3CCc4ccccc4C3)c(C)o2)c1 (stereo not given)	10%[57.1 µM]	2%	13µM*	-9
CSc1nc(SCCO)c2sc3nc(-c4ccco4)c4c(c3c2n1)CC(C)(C)OC4	2%	2%	56µM*	-17
O=C(NC(=S)Nc1ccc(Cl)c(C(=O)O)c1)c1cccc(COc2ccccc2)c1	-1%	-2%	71µM*	-10
O=C(CC(=O)Nc1ccccc1F)Nc1ccccc1F	2%	2%	89µM*	11
CCOC(=O)c1c(C)oc2c1c(C(c1cccnc1)N1CCOCC1)c(O)c1ccccc12 (stereo not given)	-13%	2%	11µM*	-11
CC(C)(C)SCCNC(=O)c1ccccc1	-6%	-3%	-10%	1
COc1cccc(C(=O)NC(=S)Nc2ccc(N(C)C)cc2)c1	-15%	2%	20µM*	-9
O=C(CCN1CCN(c2ccccc2)CC1)c1ccc(Cl)cc1	-6%	-4%	1.6µM*	20
O=C(O)COc1ccccc1C(Nc1ccccn1)c1cc(Cl)c2cccnc2c1O (stereo not given)	-5%[11.4 µM]	1%	?	-14
O=C1c2sc3nc4ccccc4n3c2C(=O)N1c1ccccc1Cl	-6%	-5%	4µM*	-1
SMILES	TrxR1 substrate	GALK inh	rTrxR1 inhibitor	PI4K2A inh
O=C1[C@H](Cc2ccccc2)NC/C=C\C[C@H](c2ccc(Cl)cc2)N1Cc1ccc(Cl)cc1	-11%	.	-14%	.
CCCN1C=CC(=C2C(=O)c3ccccc3C2=O)C=C1	-8%[57.1 µM]	8%	-21%[57.1 µM]	-54*
O=C(O)CC(C(=O)O)N1C(=O)/C(=C/C=C/c2ccco2)SC1=S (stereo not given)	-26%	3%	20µM*	?
O=C(CCN1CCN(c2ccccc2)CC1)Nc1ccc(Cl)cc1	5%	0%	15%	2
CCOc1cc(CN2CCN(c3ccc(C(C)=O)cc3)CC2)ccc1OC	2%	-1%	35µM*	14
Cc1nc([N+](=O)[O-])c(Br)n1CC(=O)c1ccc(Cl)cc1	11%[57.1 µM]	0%	2.5µM*	15

Screens (PubChem)
